Drawing on PubChem BioAssay (NCI), this text covers growth for 14 compounds.

Common to all, as to test: NCI-60 one-dose screen, 48 h (100 = growth as untreated, 0 = no growth, -100 = all killed)
Common to all, as to details: 10 µM

Assay [1] concerns DU-145 prostate.
Assay [2] deals with K-562 leukemia.
The test system of assay [3] is MALME-3M melanoma.
The test system of assay [4] is MDA-MB-231 breast.
In assay [5] the test system is RXF 393 renal.
Assay [6] deals with SF-268 CNS.
For assay [7], the system named is SF-295 CNS.
Assay [8] deals with SF-539 CNS.
Assay [9] concerns UACC-257 melanoma.
For assay [10], the system named is M14 melanoma.

Molecules are shown by their SMILES. This is part of a sample that, as a whole, favours compounds with a hit. Of some 83,000 tested, about 20% had one in any assay.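 Cells were grown in 96-well plates and exposed to the test compound at a single concentration for 48 hours; results are reported as percent growth, with values below 10 considered active.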 Unmarked numbers belong to inactive results. Calls of active or inactive are those of the source.

Regarding `Cn1cnc([N+](=O)[O-])c1/C=C1\Oc2ccc(Br)cc2C1=O`, the growth is 91.9% in [1]; 67.1% in assay [2]; 96.2% in [3]; 91.8% in assay [4]; 102% in assay [5]; 90% in assay [6]. The growth in [7] was 87.6%; in assay [8], 104%; in assay [9], 84.8%; in assay [10] it was 95.4%.
Turning to `O=C(/C=C/c1cccc(B(O)O)c1)c1cccc(B(O)O)c1`, the growth in assay [1] was -69.4% (active); in [2], 11.5%; in assay [3] it was 26.4%; in [4] it was -9.31% (active); in assay [5], -86.7% (active); in assay [6], -28.5% (active). Moreover, the growth was -14.6% (active) in assay [7], -30.8% (active) in [8], -11% (active) in [9] and -56.3% (active) in assay [10].
Regarding `CCN(CC)CCOc1cccc2c1C(=O)c1ccccc1C2=O`, the growth was 100% in [1]; 93.8% in [2]; 115% in assay [3]; 85.7% in assay [4]; 79.9% in assay [5]; 94.2% in assay [6]. In addition, the growth in [7] was 96.8%; in [8], 99.7%; in [9], 94.4%; in assay [10], 94.4%.
Turning to `COc1ccc(C(=O)N/N=C/c2cc(C(F)(F)F)ccc2Cl)cc1`, the growth is 105% in assay [1]; 95.4% in assay [2]; 111% in [3]; 89.4% in [4]; 74.9% in [5]; 112% in assay [6]. The growth was 78.2% in [7], 104% in [8], 105% in assay [9] and 104% in assay [10].
Regarding `COc1ccc2c(c1)C(=O)/C(=C/c1ncc([N+](=O)[O-])n1C)O2`, the growth in assay [1] was -13.6% (active); in assay [2], 1.52% (active); in assay [3], -56.2% (active); in assay [4], -18.1% (active); in [5] it was -54.4% (active); in assay [6], -39.7% (active). Further, the growth in assay [7] is -18.4% (active); in [8], -29.4% (active); in assay [9], -43.9% (active); in assay [10], -37.7% (active).
Turning to `CCN(CC)CCOc1cccc2c1C(=O)c1cccc(OCCN(CC)CC)c1C2=O`, the growth in [1] was 27.1%; in assay [2] it was 27.9%; in assay [3] it was 52%; in assay [4] it was 42.4%; in [5], 42.4%; in assay [6], 40.8%. Also, the growth is 32.5% in [7], 37.3% in assay [8], 70.7% in [9] and 35.4% in [10].
`CC(=O)C1N=NCC1c1ccccc1` (stereo not given): the growth in assay [1] was 110%; in [2], 80.4%; in assay [3], 95.2%; in [4], 97.9%; in assay [5], 106%; in [6] it was 104%. For the same compound, the growth in assay [7] is 95.4%; in assay [8] it was 103%; in [9] it was 110%; in assay [10], 99.3%.
Turning to `CC1CCCC(C(=O)O)C1C(=O)O` (stereo not given), the growth in assay [1] was 114%; in [2], 87.6%; in assay [3], 87.8%; in [4], 92.8%; in assay [5] it was 94.5%; in assay [6], 105%. Also, the growth in assay [7] is 94.8%; in assay [8], 97.8%; in assay [9], 80.8%; in assay [10], 94.7%.
Take `Clc1nc2ccc(Br)cc2cc1-c1nc2ccccc2[nH]1`: the growth is 99.4% in [1]; 86.1% in [2]; 97.2% in assay [3]; 64.6% in [4]; 10.6% in assay [5]; 59.3% in [6]. For the same compound, the growth was 86.7% in [7], 107% in assay [8], 102% in assay [9] and 105% in assay [10].
`CCCCC1(O)CCCCC1`: the growth in assay [1] was 101%; in assay [2] it was 96.1%; in assay [3], 97.2%; in [4], 103%; in assay [5], 98.8%; in assay [6] it was 103%. The growth in assay [7] was 97.6%; in [8], 118%; in assay [9], 102%; in assay [10], 99.3%.
With `CCN(CC)CCCC(Nc1c2ccc(Cl)cc2nc2ccc(OC)cc12)c1ccc(F)cc1` (stereo not given), the growth in assay [1] is 32.6%; in assay [2], -42.8% (active); in assay [3], -75.4% (active); in assay [4] it was -15.2% (active); in [5], -71.1% (active); in [6], 67.8%. Moreover, the growth was 91.5% in assay [7], -82.3% (active) in assay [8], -55.3% (active) in [9] and -79.2% (active) in assay [10].
With `COc1cc2cc(Oc3ccc(NC(=O)Nc4ccc(Cl)c(Cl)c4)cc3)c(C)nc2cc1OC`, the growth in assay [1] is 24.8%; in [2] it was 12.7%; in assay [3] it was 14.9%; in assay [4], 47.8%; in assay [5], 22.3%; in assay [6], 43.7%. In addition, the growth was 0.689% (active) in [7], 38.5% in assay [8], 1.38% (active) in assay [9] and 25.8% in assay [10].
Take `COc1ccc(-c2cc(-c3ccccc3)nc(SCCCC(=O)NO)n2)cc1`: the growth was 1.16% (active) in assay [1]; 6.74% (active) in assay [2]; -9.2% (active) in [3]; -0.784% (active) in assay [4]; -40.8% (active) in assay [5]; -18.8% (active) in [6]. Also, the growth in assay [7] is -39.6% (active); in assay [8], 0.299% (active); in assay [9], -3.3% (active); in assay [10] it was -21.8% (active).
As to `O=C(Nc1ccc(NS(=O)(=O)c2ccc(F)cc2)cc1)C12CC3CC(CC(C3)C1)C2`, the growth is 103% in assay [1]; 74.7% in assay [2]; 87.1% in [3]; 96.2% in [4]; 105% in [5]; 97.4% in assay [6]. Also, the growth in [7] was 91.2%; in assay [8] it was 106%; in [9], 91.6%; in assay [10] it was 96.6%.
